Laboratory results taken from PubChem BioAssay (NCI).
Compounds without any hit were thinned out: in the full panel of roughly 83,000, 20% have a hit.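 Compound tested at a single concentration for 48 hours in 96-well plates; a percent growth value below 10 was scored as active.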 Calls of active or inactive are those of the source.

The compounds below were run on SR leukemia (assay: NCI-60 one-dose screen, 48 h (100 = growth as untreated, 0 = no growth, -100 = all killed)). Details: 10 µM unless noted.
Method: Growth inhibition of the SR human tumor cell line is measured as a screen for anti-cancer activity. Cells are grown in 96 well plates and exposed to the test compound for 48 hours. Compounds are tested at a single concentration, which is 10^-5 M for most compounds. The reported endpoint is percent growth (GI% or GIPRCNT), where numbers from 0 - 100% represent growth inhibition, and numbers from -100% - 0 represent cell death. For example, a value of 40 represents 60% growth inhibition. A value of 0 means no net growth occurred over the course of the experiment. A value of -40 indicates 40% of cells at the beginning of the experiment died by the end of the experiment. A value of -100 means all cells are dead at the end of the experiment.
NCI-60 Human Tumor Cell Lines Screen was performed using the standard one-dose NCI protocol, which is described in more detail at https://dtp.cancer.gov/discovery_development/nci-60/default.htm.
Compounds with GIPRCNT values below 10 were considered active. Activity score was based on GIPRCNT using the following formula: […]
Score is 0 for GIPRCNT values of 100 or above, 50 for GIPRCNT values of 0, and 100 for GIPRCNT values of -100.
In the case of `NC(=O)NN=C(C1CC1)C1CC1`, the growth is reported as 85.6% (inactive).
With `CC(C)C(=O)Cc1cnccn1` the growth was 114% (inactive).
In the case of `CN(CC(=O)Nc1nc2ccccc2[nH]1)S(=O)(=O)c1ccc(Cl)cc1`, the growth is reported as 89.9% (inactive).
In the case of `CCOC(=O)c1c(NC(=O)C2CCCCC2C(=O)O)sc2c1CCCC2` (stereo not given), the growth is reported as 111% (inactive).
`CO[C@H]1/C=C/O[C@@]2(C)Oc3c(C)c(O)c4c(O)c(c(/C=N/N5CCN(C)CC5)c(O)c4c3C2=O)NC(=O)/C(C)=C\C=C\C(C)[C@H](O)[C@@H](C)[C@@H](O)[C@@H](C)[C@@H](OC(C)=O)[C@@H]1C` (stereo not given in full) was tested, and the growth was 105% (inactive).
With `O=C(O)c1ccc(NC(=O)c2cccc(Nc3ccnc(C(F)(F)F)c3)c2)cc1` the growth was 86.1% (inactive).
`Cc1c(NCc2nnc3n(Cc4ccccc4)c(=O)c4c5c(sc4n23)CCCC5)c(=O)n(-c2ccccc2)n1C` was tested, and the growth was 68.7% (inactive).
With `O=C(/C=C/c1ccccc1)CC(c1ccccc1)N1CCOCC1` (stereo not given) the growth was -7.57% (active).
`COc1ccc(C(=O)Nc2nc(-c3ccc(Cl)cc3)cs2)cc1` was tested, and the growth was 105% (inactive).
`COc1cccc(-c2nnc(N)o2)c1` was tested, and the growth was 124% (inactive).
In the case of `COc1ccc(Cn2c(NCCCN(C)C)nc(=O)n(Cc3ccc(F)cc3)c2=O)cc1`, the growth is reported as 83.5% (inactive).
In the case of `COc1cc2c(c(OC)c1OC)-c1ccc(NN(C(=O)c3ccccc3)C(=O)c3ccccc3)c(=O)cc1[C@@H](NC(C)=O)CC2` (tested in a mixture with another compound), the growth is reported as 18.1% (inactive).
In the case of `O=C(Nc1ccc(Cl)cc1Cl)Nc1ccc(-c2cccnc2)cc1N1CCC(CO)CC1`, the growth is reported as 6.57% (active).
In the case of `CCOc1ccccc1C(=O)OCC(=O)Nc1cccc(S(=O)(=O)N(C)C)c1`, the growth is reported as 105% (inactive).
In the case of `COc1ccc2nc3cc(Cl)ccc3c(Nc3cc(C(C)C)c(O)cc3C)c2c1`, the growth is reported as 16.9% (inactive).
For `COc1ccc(Cn2cc3c(c2-c2ccccc2)CCc2cncnc2-3)cc1`, the growth was 57.7% (inactive).
With `O=C(CSCC(=O)N/N=C/c1ccccc1O)N/N=C\c1ccccc1O` the growth was 3.96% (active).
For `Oc1ccc(Cc2ccc(O)c(C3CC(c4ccc(Cl)cc4)=NN3)c2)cc1C1CC(c2ccc(Cl)cc2)=NN1` (stereo not given), the growth was 3.43% (active).
In the case of `O=C(c1ccccc1)c1ccccc1Cl`, the growth is reported as 94.5% (inactive).
With `COc1cc(/C=C2\CCC/C(=C\c3ccc(OCC4CO4)c(OC)c3)C2=O)ccc1OCC1CO1` (stereo not given) the growth was -3.1% (active).
With `CSc1nc2c(c(=O)[nH]1)C(c1ccc(Cl)cc1)C1=C(N2)/C(=C/c2ccc(Cl)cc2)CNC1` (stereo not given) the growth was -16.2% (active).
With `C[N+]1(CCc2ccccc2)CCC(CCC2CC[N+](C)(CCc3ccccc3)CC2)CC1` (stereo not given) the growth was 120% (inactive).
In the case of `COc1ccc(-c2cn(-c3ccccc3)c(-c3ccccc3)n2)cc1OC`, the growth is reported as 11.3% (inactive).
With `CCCc1cccc(CCC)c1O` the growth was 116% (inactive).
`COc1ccc(C2CC(c3ccc(OC)c(OC)c3)=NN2C(=O)c2cc(OC)c(OC)c(OC)c2)c(OC)c1` (stereo not given) was tested, and the growth was 48.7% (inactive).
With `O=C(C(Br)Br)C(Br)C(Br)c1ccccc1` (stereo not given) the growth was 19.3% (inactive).
In the case of `CSc1nnc(C2=CC(=O)c3ccccc3C2=O)n1-c1ccccc1`, the growth is reported as 70.2% (inactive).
With `COC(=O)CCC1=C(C)/C(=C/c2[nH]c(-c3ccc[nH]3)cc2OC)N=C1C` the growth was -32.1% (active).
`O=C1C2C3C=CC(O3)C2C(=O)N1Nc1ccccc1` (stereo not given) was tested, and the growth was 126% (inactive).
For `CSc1ncc2ncn(C3OC(CO)C(O)C3O)c2n1` (stereo not given), the growth was 111% (inactive).
In the case of `ClC1=C(Cl)C(Cl)=C(Cl)C1=Cc1ccc(Cl)cc1`, the growth is reported as -14.1% (active).
`CC(=O)c1ccc2c3c(n(C)c2c1)CCCC3` was tested, and the growth was 92.1% (inactive).
For `CC(C)(C)c1cc(O)c(O)c(C(C)(C)C)c1`, the growth was 11.2% (inactive).
With `C[n+]1c2ccccc2c(NC2CCNCC2)c2[nH]c3ccccc3c21` the growth was -24.4% (active).
With `OC(c1cc(C(F)(F)F)nc2c(C(F)(F)F)cccc12)C1CCCCN1` (stereo not given) the growth was 12.7% (inactive).
In the case of `CCN1CCN(c2cc(-c3cn[nH]c3-c3cc(C)cc(OC)c3)nc(-c3cccnc3)n2)CC1`, the growth is reported as 7.69% (active).
`CN(C)CCCN1c2nc3ccccc3cc2Sc2cc3ccccc3nc21` was tested, and the growth was -38.2% (active).
With `Cc1cc(O)c2c(c1)C[C@H]1[C@@H]3CC[C@H]4CC(=O)CC[C@]4(C)[C@H]3CC(=O)[C@]21C` the growth was 59.2% (inactive).
`CCOc1nc(-c2ccccc2)cc2c(O)c(C(=O)n3nc(C)cc3C)[nH]c(=O)c12` was tested, and the growth was 96.2% (inactive).
`NCCCc1nnc(CCC(=O)c2nc3ccccc3[nH]2)o1` was tested, and the growth was 84.5% (inactive).
